Results published in PubChem BioAssay AID2156 (Johns Hopkins Ion Channel Center, 2009).
The whole screen tested about 310,000 compounds, of which about 3,400 (1.1%) were called active.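 The calls were made as follows: active = fluorescence ratio B-score at most minus 3 library SDs, with starting brightness B-score within 2 library SDs (cut at about -5.5 in these data); inactive = the rest, inconclusive results apart.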 What follows is part of a selection rich in actives, with near analogues and random picks from the rest.

Biological target: Potassium voltage-gated channel subfamily KQT member 2 (Rattus norvegicus) (UniProt O88943)
Sequence (O88943 whole entry, looked up): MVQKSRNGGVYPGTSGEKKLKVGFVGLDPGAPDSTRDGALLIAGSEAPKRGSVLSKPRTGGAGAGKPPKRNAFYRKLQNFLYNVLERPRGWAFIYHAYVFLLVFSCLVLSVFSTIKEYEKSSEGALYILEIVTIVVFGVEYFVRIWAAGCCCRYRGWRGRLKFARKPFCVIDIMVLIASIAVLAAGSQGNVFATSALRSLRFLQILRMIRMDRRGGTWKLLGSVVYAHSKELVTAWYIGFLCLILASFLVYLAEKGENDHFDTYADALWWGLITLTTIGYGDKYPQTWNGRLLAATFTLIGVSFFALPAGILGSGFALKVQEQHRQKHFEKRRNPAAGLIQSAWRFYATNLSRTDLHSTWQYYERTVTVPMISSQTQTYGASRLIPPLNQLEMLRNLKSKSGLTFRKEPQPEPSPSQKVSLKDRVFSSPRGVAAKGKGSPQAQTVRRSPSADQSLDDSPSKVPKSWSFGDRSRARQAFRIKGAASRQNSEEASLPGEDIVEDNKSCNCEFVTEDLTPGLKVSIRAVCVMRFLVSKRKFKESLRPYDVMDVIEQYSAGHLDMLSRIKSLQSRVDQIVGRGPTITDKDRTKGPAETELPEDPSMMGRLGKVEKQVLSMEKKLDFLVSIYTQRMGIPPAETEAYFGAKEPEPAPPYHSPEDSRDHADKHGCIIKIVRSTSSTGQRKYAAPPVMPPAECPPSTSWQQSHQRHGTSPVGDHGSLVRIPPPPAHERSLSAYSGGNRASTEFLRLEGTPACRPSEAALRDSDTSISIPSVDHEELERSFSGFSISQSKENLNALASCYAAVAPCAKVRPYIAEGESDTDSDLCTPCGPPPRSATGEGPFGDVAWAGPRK
Assay: KCNQ2 channel blockers in CHO-K1 cells – cell-based, FluxOR thallium flux, B-score, primary screen (AID 2156)
Details: 20 min, at 10 µM; active compounds read low

B-score, inactive:
CC1(c2nnc(Cc3ccccc3)o2)CC(c2ccccc2F)=NO1 (stereo not given)
CCCCN(C)CCCNC(=O)c1cc(-c2cccs2)nc2ccccc12
CSc1ccccc1NC(=O)C(C)N1C(=O)c2ccccc2S1(=O)=O (stereo not given)
CC(C)CN(C(=O)Cn1c(=O)cnc2ccccc21)C1CCS(=O)(=O)C1 (stereo not given) -1.5
CC(Oc1ccc(F)cc1)C(=O)N1CCN(c2ncccn2)CC1 (stereo not given)
Cc1cccc(C)c1NC(=O)CNC(=O)c1c(C)nn(-c2ccccc2)c1C -1.69
O=C(CN1CCC(O)(c2ccccc2)CC1)Nc1ccc2c(c1)OCCO2
CN1C(C(=O)NCC2CC2)CC2Cn3c(nc4ccccc43)C21 (stereo not given)
Fc1cccc(Cl)c1CSc1ccc(-c2ccco2)nn1 -0.68
CC1C(=O)N2CCCc3cc(S(=O)(=O)NCc4ccc(F)cc4)cc1c32 (stereo not given)
COc1ccc(CN(C)C(=O)CC(c2ccccc2)c2ccccc2)cc1 -2.95
CCOC(=O)C1CCN(C(c2cc3cc(C)cc(C)c3[nH]c2=O)c2nnnn2C2CCCCC2)CC1 (stereo not given) -1.94
Cc1csc2nc(O)c(C(=O)NCCN3CCOCC3)c(=O)n12
CCOC(=O)CC1(NC(=O)c2cc(COc3cncc(Cl)c3)on2)CCCCC1 -1.68
O=C(OCC1OC(Oc2ccc(O)cc2)C(O)C(O)C1O)c1ccccc1 (stereo not given) -0.52
CCOC(=O)C1CCc2nc3ccccc3c(=O)n21 (stereo not given)
FC(F)(F)c1ccc2c3n(nc2c1)CCN=C3c1ccc(Cl)cc1
O=C(CSc1nc(=O)n2ccccc2n1)Nc1ccc2c(c1)OCCO2 -1.2
CC(C)NC(=O)c1ccc(Cl)cc1Cl
COc1ccc(C2=NOC(Cn3nc(C(=O)NCc4ccc5c(c4)OCO5)cc3-c3ccccc3)C2)cc1 (stereo not given) -2.37
O=c1[nH]c(CSc2ncc(-c3ccc(F)cc3)n2Cc2ccco2)nc2ccccc12
CSc1ccccc1NC(=O)c1cnc2sc(C)cn2c1=O
O=C(NCC(c1ccco1)N1CCc2ccccc2C1)c1ccccc1Cl (stereo not given) -1.22
CC(C)(C)n1nnnc1C(c1cccs1)N(Cc1cccnc1)CC1CCCO1 (stereo not given) -0.68
CC(=O)CC[C@@H](C)O[C@@H]1OC(C)[C@H](O)CC1O (stereo not given in full) -0.8
O=C(c1cc2cc(F)ccc2[nH]1)N1CCN(c2ccc(F)cc2)CC1
O=C(/C=C/c1ccccc1)N/C(=C/c1ccccc1)C(=O)Nc1ccccc1O -0.61
COc1ccc(OCCCC(=O)OC(C)C(=O)Nc2ccccc2[N+](=O)[O-])cc1 (stereo not given) -0.14
O=C(Nc1ccccc1Cl)Nn1cnnc1
COC(=O)c1ccc(C(NC(=O)OCc2ccccc2)/C(F)=C/[C@@H](C)C(=O)O)cc1 (stereo not given in full) -1.01
O=C(Nc1cccc(Cl)c1N1CCOCC1)c1cccnc1
CN(N)c1nc(N2CCCC2)nc(N2CCCC2)n1 -0.33
Cc1ccc(C(=O)NC2CCCC(C)C2C)cc1S(=O)(=O)N1CCCCC1 (stereo not given) -3.09
O=C(OCC(=O)N1CCCC1=O)c1cc(S(=O)(=O)N2CCOCC2)ccc1Cl -0.84
CCCCN(C(=O)c1ccc(C)o1)c1c(N)n(CCCC)c(=O)[nH]c1=O
COc1ccc(NC(=O)CN(C)C(=O)CC2CCCCC2)cc1 -0.05
O=C(CSC1=NS(=O)(=O)c2cc(F)ccc2N1)Nc1ccccc1F
Cc1ccc(-c2nn(-c3ccccc3)cc2CN(Cc2ccccc2)C(=O)CCC(=O)O)o1
Cc1sc2nc(SCC(N)=O)n(C)c(=O)c2c1C -0.14
Cc1c(NC(=O)C(C)OC(=O)c2c3c(nc4ccccc24)CCC(C)C3)c(=O)n(-c2ccccc2)n1C (stereo not given)
CC(C)(C)n1nnnc1C(c1ccc(Cl)cc1)N1CCSCC1 (stereo not given)
CCOc1ccc(/C=C/C(=O)N(CC)CC(=O)NCc2cccs2)cc1OC
Cc1cc(C(=O)NNC(=O)c2cccc(S(=O)(=O)N3CCOCC3)c2)c2ccccc2n1 -0.22
COc1ccc(-c2csc3ncnc(N4CCN(S(=O)(=O)c5cccc(F)c5)CC4)c23)cc1 -2.13
Cc1ccc(C)c(OCCC(=O)OCC(=O)NC(=O)NCc2ccccc2)c1
COc1ccc(C)cc1NC(=O)C(Sc1ccccc1)c1ccccc1 (stereo not given) -2.05
O=C(COc1coc(CN2CCN(c3ccccc3F)CC2)cc1=O)N1CCc2ccccc21
Cc1cc(NC(=O)C(C)SCC(=O)Nc2ccccc2N2CCCCC2)no1 (stereo not given)
O=C(c1ccccc1Oc1ccccc1)N1CCN(c2ccc(F)cc2)CC1 -3.32
COc1ccc2c(c1)C(=O)Nc1cc(Cl)ccc1N2
Cc1cc(OCC(=O)N(C)c2c(N)n(Cc3ccccc3)c(=O)[nH]c2=O)c(C(C)C)cc1Cl -0.02
O=C(COC(=O)Cc1c[nH]c2ccccc12)NCCc1ccccc1 -0.71
Cc1ccc(S(=O)(=O)N(C)C)cc1NC(=O)C1Cc2ccccc2CN1C(=O)c1ccco1 (stereo not given) -0.13
CCCn1c(C)cc(/C=C(\C#N)C(=O)OCC(=O)N(C)c2c(N)n(Cc3ccccc3)c(=O)[nH]c2=O)c1C -0.77
OCCCNc1nc(-c2ccccc2)c2cc(Cl)ccc2n1
CCN(CC)CCn1c2c(c(SCC(=O)Nc3nc4ccccc4s3)nc1=O)CCCC2 -0.49
O=C(c1cc2ccccc2o1)N1CCN(c2cccc(C(F)(F)F)c2)CC1 -0.25
Cc1nn(C)c(C)c1NS(=O)(=O)c1ccc(OC(F)(F)F)cc1
CN(CC(=O)Nc1cccc(F)c1)C(=O)C1=COCCO1 -0.61
O=C(Nc1ccc(OC(F)(F)F)cc1)c1ccc2c(c1)no[n+]2[O-]
O=C1c2oc3ccc(Br)cc3c(=O)c2C(c2cccc(F)c2)N1CCO (stereo not given) -4.46
O=C(COc1ccccc1Cl)Nc1ccccc1C(=O)NC1CC1
CNS(=O)(=O)c1cccc(C(=O)NC2CCCc3ccccc32)c1 (stereo not given) -2.62
COc1ccc(NS(=O)(=O)c2ccc(C)c(C(=O)NNC(=O)c3csc(N4CCOCC4)n3)c2)cc1 -0.78
CN1CCN(C(=O)C2=C[C@H](c3ccc4c(c3)OCO4)C[C@H](OCc3ccc(CO)cc3)O2)CC1 -0.01
Cc1ccc2nnn(Cc3cccc(C(C)(C)C)c3O)c2c1 -2.09
C=CCNC(=O)CSc1nc2scc(-c3ccco3)c2c(=O)n1CC=C -1
O=C1N[C@@H](Cc2ccccc2)C(=O)N2[C@H]1C[C@]1(Br)c3ccccc3N(S(=O)(=O)c3ccccc3)[C@H]21
COc1cc(C(=O)NCC(=O)NCCSc2ccc(Br)cc2)cc(OC)c1OC
CCCN(CC(=O)Nc1ccccc1OC)C(=O)CCC(=O)c1ccc(F)cc1 -1.98
COc1ccc2sc(N(CCCN(C)C)C(=O)c3ccc(S(=O)(=O)N(C)C4CCCCC4)cc3)nc2c1
Cc1ccc(CN2CCN(c3ccccc3Cl)CC2)o1 -0.4
CC1CCN(c2ccc(-c3ccc(NC(=O)c4ccco4)cc3)nn2)CC1
COc1ccc(-c2n[nH]c(C)c2-c2ccccc2OC)c(O)c1
Cc1ccc2c(c1)N(C(=O)CCC(=O)NCc1cccnc1)CCO2 -0.11
O=C(c1ccc(F)c(S(=O)(=O)N2CCOCC2)c1)N(CCc1ccccc1)Cc1ccccc1 -2.85
CN(c1ccc(OCC(=O)O)cc1)S(=O)(=O)c1ccc2ccccc2c1 -1.18

B-score, active:
Cc1cccc(-[n+]2c(-c3cccc(Br)c3)[nH]c3nc4ccccc4nc32)c1 -6.92
CCc1ccc2ncc(C(=O)c3ccccc3)c(N3CCOCC3)c2c1 -9.81
COc1ccc(Cl)cc1NC(=O)COC(=O)C(CC(C)C)N1C(=O)C2CC=CCC2C1=O (stereo not given) -5.8
Fc1ccc2[nH]c3c(N4CCSCC4)ncnc3c2c1 -10.1
O=C(c1cccc(C(=O)N2CCN(c3ccc(F)cc3)CC2)c1)N1CCN(c2ccc(F)cc2)CC1 -6
CC(C)C(NC(=O)OCc1ccccc1)C(=O)OCC(=O)N1C(C)CCCC1C (stereo not given) -8.16
Cc1ccc2c(c1)N(CC(=O)N(Cc1ccccn1)Cc1ccco1)C(=O)C(C(C)C)O2 (stereo not given) -7.54
COc1ccc(CCN(C(=O)COc2ccccc2)c2nc(-c3ccccc3)cs2)cc1OC -7.67
CCOc1cc(-c2nc3cc(C)ccn3c2NCC2CCCO2)ccc1O (stereo not given) -5.56
COc1cccc(COc2ccc(N(C)S(=O)(=O)c3ccccc3)cc2)c1 -8.25
CC1(C)Cc2ccccc2/C(=C/C(=O)c2ccccc2)N1 -5.67
CC(C)N(C(=O)CSc1nc(COc2ccccc2)nc2ccccc12)C(C)C -7.53
CCCOC1CCCN(C(=O)c2cc(COc3cncc(Cl)c3)on2)C1 (stereo not given) -8.22
CCOC(=O)CSc1nc2c(sc(=S)n2CCc2ccccc2)c(=O)n1Cc1ccco1 -5.6
COc1ccccc1NC(=O)CSc1nnc(-c2ccoc2C)n1CCc1ccccc1 -8.21
CC(=O)Nc1cccc(OCC(=O)/C=C2\N(C)c3ccccc3C2(C)C)c1 -6.18
COc1ccc(OC)c(/C(C)=N\NC(=O)c2cc3cc(Cl)ccc3n2C)c1 -8.07
CC(=O)N(C1=C(Cl)C(=O)c2ccccc2C1=O)c1ccc(C(=O)O)cc1 -10.4
